Results reported in PubChem BioAssay AID1745850 (National Center for Advancing Translational Sciences (NCATS), 2022).
The whole screen tested about 2,100 compounds, of which about 260 (12%) were called active. Another 58% or so got no clear call; they are omitted. The list shows a part of the results. A number with no mark means an inactive call. Calls follow the shape of the dose curve; as a rule, active = well fitted cell-killing curve with a large enough effect; inconclusive = small, poorly fitted or top-dose-only effect, or effect the other way; inactive = flat fitted curve, though single readings scatter.

Test: Viability Counterscreen for Confirmatory qHTS for Inhibitors of ATXN expression; also: nearly all actives have a fitted effect of over 50% in size
Details: HEK-293 ATXN2-luc cells viability, CellTiter-Fluor, 24 h; activity change, negative = cytotoxicity: at the top concentration
Outline: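 Luminescence read-out (SteadyGlo, 5 min) followed a 30 min Gly-Phe-AFC (25 uM final) viability fluorescence read. ATXN2-luciferase reporter cells were exposed 24 h to a dilution series. Medium-only wells served as the 100% inhibition reference.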
Potency is read from the fitted curve at half-maximal effect.

SMILES | activity change, negative = cytotoxicity | Potency
O=C(CNc1cccc(C(F)(F)F)c1)Nc1cccc(S(=O)(=O)N2CCCC2)c1 | -24.1% [at 57.5 µM] | –
Cc1cccn2c(=O)c3cc(C(=O)NCCc4ccccc4)c(=N)n(CCCn4ccnc4)c3nc12 | -17.2% [at 57.5 µM] | –
CCOC(=O)c1ccc(NC(=O)c2nc[nH]c2C(=O)N[C@H](C)c2ccccc2)cc1 | 1.71% | –
Cc1ccc(/C=C2/SC(=S)N(CCCC(=O)Nc3ccc(O)cc3)C2=O)cc1 | – | 28.2 µM (active)
Cc1ccc(S(=O)(=O)c2nc(S(C)(=O)=O)sc2N2CCCCC2C)cc1 (stereo unspecified) | -21.7% [at 57.5 µM] | –
COc1cccc(/C=N/Nc2ncnc3c2ncn3Cc2ccccc2)c1O | -7.4% | –
Cc1c(C(=O)N/N=C/c2c(O)ccc3ccccc23)nnn1-c1nonc1N | -20.6% | –
COc1cccc(/C=N/n2c(N)c(S(=O)(=O)c3cccs3)c3nc4ccccc4nc32)c1OC | – | 22.4 µM (active)
CCN(CC)CCC(c1ccc2c(c1)OCO2)c1c(OC)cc(OC)c2c(-c3ccccc3)cc(=O)oc12 (stereo unspecified) | – | 20 µM (active)
N#C/C(=C\C=C\c1ccccc1[N+](=O)[O-])C(=O)NC1CCCCC1 | – | 20 µM (active)
CCCCn1c(SCC(=O)Nc2cc(C(F)(F)F)cc(C(F)(F)F)c2)nnc1C(CC)N(C)C (stereo unspecified) | -21.7% | –
Cc1ccc(NC(=O)CCC(=O)c2cc(C)sc2C)nc1 | -17.9% [at 57.5 µM] | –
N#Cc1ccccc1NC(=O)C1SC(=Nc2ccccc2)C(C(=O)Nc2ccc(Cl)cc2)=C1N (stereo unspecified) | 3.17% | –
OC[C@@H]1[C@@H](c2ccc(F)cc2)C(c2ccccc2)=NN1c1ccccc1 | 28.7% [at 57.5 µM] | –
CC[n+]1c(C=C2C=C(C)OC(C)=C2)sc2ccccc21 | – | 11.2 µM (active)
CC1CCCN(c2ncnc3c2cnn3-c2ccc(Cl)cc2)C1 (stereo unspecified) | -1.47% [at 57.5 µM] | –
O=C(/C=C/Nc1ccc(S(=O)(=O)Nc2ncccn2)cc1)c1ccc(Cl)c(Cl)c1 | -21.3% [at 57.5 µM] | –
O=C(CC1NCCc2ccccc21)Nc1ccc(Cl)cc1 (stereo unspecified) | 11.4% | –
CCc1ccc(NC(=O)C2CCN(S(=O)(=O)c3ccc4c(c3)CC(C)N4C(C)=O)CC2)cc1 (stereo unspecified) | -15.5% | –
CCCC1CCC(c2ccc(C(=O)NN)cc2)CC1 (stereo unspecified) | -2.67% | –
CCc1ccc(N(CC)C(=O)c2ccc3c(Cl)c4c(nc3c2)CCC4)cc1 | -24.3% | –
O=C1C=Cc2cccc3ccc(O)c1c23 | 4.45% | –
COc1cnc(-c2ccccn2)nc1NC(C)C | – | 10 µM (active)
Brc1cnc2nc(SCc3nc4ccccc4[nH]3)[nH]c2c1 | -3.43% | –

SMILES | activity change, negative = cytotoxicity | Potency
CCC1=C(CC2NCCc3ccccc32)CC2c3cc(OC)c(OC)cc3CCN2C1 (stereo unspecified) | – | 10 µM (active)
Cc1ccc(OCC(=O)c2cc(C)n(Cc3cccs3)c2C)c([N+](=O)[O-])n1 | -23.1% [at 57.5 µM] | –
Clc1ccc(CSc2ccc(-c3ccccn3)nn2)cc1 | -14.5% | –
COc1ccc(CCNC(=O)c2cc3c(F)cccc3s2)cc1OC | -30% [at 57.5 µM] | –
Cc1nc(-c2cccc(NC(=O)c3cccc(S(=O)(=O)N4CCCC4)c3)c2)cs1 | – | 28.2 µM (active)
Cc1ccc(-c2csc(N3CCN(c4cc5c(cc4Cl)nc(-c4ccncc4)n5CCOCCO)CC3)n2)cc1 | -22.6% [at 57.5 µM] | –
CCN1C(=O)/C(=C/c2nc3ccccc3c(=O)n2-c2ccccc2)c2ccccc21 | – | 25.1 µM (active)
Cc1cc(C)c2nc(NNC(=O)c3cc(-c4cccs4)nc4ccccc34)sc2c1 | -22.8% | –
COc1ccc(Oc2c(Cl)cnn(-c3ccccc3)c2=O)cc1 | – | 3.16 µM (active)
CCC(=O)NC(c1ccc(C)cc1)c1cc([N+](=O)[O-])c2cccnc2c1O (stereo unspecified) | – | 22.4 µM (active)
C(=N\Nc1nc2ccccc2[nH]1)/c1cccc2nccnc12 | -11.6% | –
CCCCN1C(=O)/C(=C2/Sc3ccccc3N2C)S/C1=N\c1ncn[nH]1 | -13.9% [at 57.5 µM] | –
CCc1nc2ccc(C(=O)N(C)Cc3ccccc3)cn2c1N(C)Cc1ccc(OC)cc1 | -14.2% [at 57.5 µM] | –
O=C1C=CCC(/C=C/c2ccccc2)O1 (stereo unspecified) | – | 20 µM (active)
O=C(NCCc1ccccc1)c1ccc2nccnc2c1 | -11.9% | –
COc1cc2nc(CN(C)Cc3ccc(SC)cc3)[nH]c(=O)c2cc1OC | -14.4% [at 57.5 µM] | –
Cc1ccc(-c2nc3cc(Br)cnc3nc2-c2ccc(C)cc2)cc1 | -4.19% | –
CN(C)CCNc1ccc2ncn3c4ccc(O)cc4c(=O)c1c23 | -23.3% | –
COc1cc2c(cc1OC)C(C)N(C(=O)c1cc3c(s1)-c1ccccc1OC3)CC2 (stereo unspecified) | -24.3% [at 57.5 µM] | –
COc1ccc(-c2cc(CNc3nc(NC(C)C)nc4cc(-c5ccccc5)sc34)on2)cc1 | – | 22.4 µM (active)
O=[N+]([O-])c1ccc(NC(c2ccccc2)c2ccc3cccnc3c2O)cc1 (stereo unspecified) | – | 7.94 µM (active)
COc1ccc2nc(NC(=O)C3CCN(S(=O)(=O)c4cccs4)CC3)sc2c1 | -16.7% | –
Cc1cc(NC(=O)CSc2nccn2-c2cccc(C)c2C)no1 | -14.2% | –
NC(Cc1ccc(F)cc1)c1csc(Nc2cc(NCc3ccco3)ncn2)n1 (stereo unspecified) | -10.8% | –

SMILES | activity change, negative = cytotoxicity | Potency
O=C(CN1C(=O)c2ccccc2S1(=O)=O)c1ccc(O)c(O)c1 | -1.02% | –
Oc1c(C(Nc2nccs2)c2ccc(C(F)(F)F)cc2)ccc2cccnc12 (stereo unspecified) | – | 15.8 µM (active)
Cc1ccc2c(c1)-c1c(cnn1CC(=O)N1CCCN(Cc3ccccc3F)C1)CO2 | -26.7% | –
c1ccc(COc2ncnc3c2ncn3CCCN2CCN(Cc3cccc4ccccc34)CC2)cc1 | – | 25.1 µM (active)
C[C@@H]1ON(C)[C@H]2C[C@H]3c4[nH]c5ccc(-c6ccc7c(c6)OCO7)cc5c4CCN3C(=O)[C@@H]12 | -27.8% [at 57.5 µM] | –
O=C(CCc1ccccc1)N/N=C/c1cc(Br)ccc1O | -17.3% | –
CC1(C)Cc2c(ccc3ccccc23)C2=C(C(=O)N3CCCC3)C(=O)C(=O)N21 | -14.3% [at 57.5 µM] | –
O=C(C1CC(=O)N(c2ccc3c(c2)OCCO3)C1)N1CCN(c2ccccc2)CC1 (stereo unspecified) | -6.33% | –
COc1ccc2nc(C)cc(NCc3cccc(C(F)(F)F)c3)c2c1 | – | 22.4 µM (active)
Cc1cc(C)cc(NC(=O)CCc2nc3sc4c(c3c(=O)[nH]2)CCCC4)c1 | -28.2% | –
S=C(NCc1ccc(Cl)cc1Cl)NC1CCCCC1 | -9.63% | –
CCCNC(=O)c1ccc2c(=O)c(O)c(-c3ccc(F)cc3)[nH]c2c1 | -12.7% [at 57.5 µM] | –
CC(NC1=CC(=O)c2cccnc2C1=O)C(O)c1ccccc1 (stereo unspecified) | – | 31.6 µM (active)
COc1ccc(-c2nnc(NC(=O)c3ccc(S(=O)(=O)N4COCC4(C)C)cc3)o2)cc1 | -23.2% | –
COc1ccc(CC(N)c2csc(Nc3ccc(C(=O)c4ccccc4)cc3)n2)cc1 (stereo unspecified) | -23% | –
COc1ccc(OCCNC(=O)C2(C)CCN2Cc2ccc3ccccc3c2)cc1 (stereo unspecified) | -28.2% [at 57.5 µM] | –
C=CCc1cccc(/C=N/NC(=O)CNc2ccccc2)c1O | -15.6% | –
c1nc(CCO[C@H]2CCCCO2)cc2cc3c(cc12)OCO3 | -10.3% | –
O=C(CNS(=O)(=O)c1ccc([N+](=O)[O-])cc1)N/N=C/c1ccc(O)cc1O | -28.9% | –
CCCCSc1nc(C)cc(SCC(=O)N/N=C/c2cccc(OC)c2O)n1 | -21.9% | –
NS(=O)(=O)c1ccc(Nc2nc(-c3ccc(F)cc3)cs2)cc1 | -8.41% | –
CCCCC(=O)N(C)c1c(CC)nc2c(OCc3ccc(Cl)cc3Cl)cccn12 | -26.1% | –
O=[N+]([O-])c1ccc(O)c(/C=N/Nc2ncnc3c2cnn3-c2ccccc2)c1 | – | 12.6 µM (active)
CC(=O)Oc1ccc(Nc2ccccc2)cc1 | -7.23% | –

SMILES | activity change, negative = cytotoxicity | Potency
Cc1cc(OCC(=O)Nc2ccc(Br)cc2)cc2c1C(=O)CC(C)(C)O2 | -17.5% | –
CCc1nc2ccccc2c(C(=O)OCC(=O)Nc2cccc(S(=O)(=O)NC3=NCCCCC3)c2)c1C | – | 25.1 µM (active)
Cc1ccc(NC(=O)c2ccc(-c3nn(C)c(=O)c4ccccc34)cc2)cc1 | -27.2% [at 57.5 µM] | –
CCCNC(=O)c1ccc2c(=O)c(O)c(-c3ccc(C)cc3)[nH]c2c1 | -21.6% [at 57.5 µM] | –
O=C(NC(Nc1nc2ccc([N+](=O)[O-])cc2s1)(C(F)(F)F)C(F)(F)F)c1ccccc1 | – | 2.24 µM (active)
COc1ccc(CN2CCCN(S(=O)(=O)c3ccc(Br)cc3)CC2)cc1 | -10.5% [at 57.5 µM] | –
CC1CC2(C)Oc3ccccc3CC2C(C)C1CNCCCN(C)C (stereo unspecified) | – | 25.1 µM (active)
CCOc1ccccc1NC(=O)N1CCC(c2nc3ccccc3[nH]2)CC1 | -18.1% | –
COc1cc([N+](=O)[O-])cc(/C=N/NC(=O)c2ccc(NC(=O)c3ccc(C)cc3)cc2)c1O | – | 1.78 µM (active)
CCOc1ccc(NC(=O)Nc2nnc(CC(=O)NCc3ccccc3)s2)cc1 | -28.5% [at 57.5 µM] | –
O=C(c1ccco1)N(CCCN1CCOCC1)c1nc(-c2ccc(Cl)cc2)cs1 | -12.7% | –
COc1ccc([C@@]2(C(C)C)ON(c3ccccc3C(F)(F)F)C2=O)cc1 | -9.94% | –
FC(F)(F)c1nc(-c2cccs2)ncc1-c1nnnn1-c1ccc(Cl)cc1 | – | 35.5 µM (active)
CCc1ccc(C(=O)NNC(=O)C2CCN(c3ncnc4sc(C)c(C)c34)CC2)cc1 | -21.9% | –
CCCc1nc(NC2CCCCC2)c(C#N)c2c1COC(C)(C)C2 | 4.08% | –
O=c1c2c3c(sc2ncn1/N=C/c1ccc([N+](=O)[O-])o1)CCCC3 | – | 3.55 µM (active)
COc1cc(C(=O)N/N=C(\c2ccccc2)c2ccccn2)cc(OC)c1OC | – | 2.24 µM (active)
Cc1cc(C(=O)CN2C(=O)c3ccccc3S2(=O)=O)c(C)n1C(C)C | 4.42% | –
COC1=C(c2ccccc2)C(=O)c2ccccc2C1=O | -26.8% | –
COc1cccc(N2CCN(c3nc(-c4ccccc4C)cc(=O)[nH]3)CC2)c1 | -27.9% | –
COc1cc2ccnc(Cc3cccc(OC)c3OC)c2cc1OC | -15.2% [at 57.5 µM] | –
Cc1cccc2sc(NNC(=O)c3ccc(S(=O)(=O)N4CC(C)CC(C)C4)cc3)nc12 (stereo unspecified) | – | 11.2 µM (active)
OC(c1ccccn1)(c1ccccn1)c1ccccn1 | -12.8% | –
O=C(NC(Nc1ncc(S(=O)(=O)c2ccc([N+](=O)[O-])cc2)s1)(C(F)(F)F)C(F)(F)F)c1ccc(Cl)cc1 | – | 10 µM (active)
